± gives the standard deviation of the averaged measurements. Targets with the largest changes are over-represented here; the source holds about 5,400 in all.

UniProt Q8IXT5, sequence (Q8IXT5 whole entry, one chain of several): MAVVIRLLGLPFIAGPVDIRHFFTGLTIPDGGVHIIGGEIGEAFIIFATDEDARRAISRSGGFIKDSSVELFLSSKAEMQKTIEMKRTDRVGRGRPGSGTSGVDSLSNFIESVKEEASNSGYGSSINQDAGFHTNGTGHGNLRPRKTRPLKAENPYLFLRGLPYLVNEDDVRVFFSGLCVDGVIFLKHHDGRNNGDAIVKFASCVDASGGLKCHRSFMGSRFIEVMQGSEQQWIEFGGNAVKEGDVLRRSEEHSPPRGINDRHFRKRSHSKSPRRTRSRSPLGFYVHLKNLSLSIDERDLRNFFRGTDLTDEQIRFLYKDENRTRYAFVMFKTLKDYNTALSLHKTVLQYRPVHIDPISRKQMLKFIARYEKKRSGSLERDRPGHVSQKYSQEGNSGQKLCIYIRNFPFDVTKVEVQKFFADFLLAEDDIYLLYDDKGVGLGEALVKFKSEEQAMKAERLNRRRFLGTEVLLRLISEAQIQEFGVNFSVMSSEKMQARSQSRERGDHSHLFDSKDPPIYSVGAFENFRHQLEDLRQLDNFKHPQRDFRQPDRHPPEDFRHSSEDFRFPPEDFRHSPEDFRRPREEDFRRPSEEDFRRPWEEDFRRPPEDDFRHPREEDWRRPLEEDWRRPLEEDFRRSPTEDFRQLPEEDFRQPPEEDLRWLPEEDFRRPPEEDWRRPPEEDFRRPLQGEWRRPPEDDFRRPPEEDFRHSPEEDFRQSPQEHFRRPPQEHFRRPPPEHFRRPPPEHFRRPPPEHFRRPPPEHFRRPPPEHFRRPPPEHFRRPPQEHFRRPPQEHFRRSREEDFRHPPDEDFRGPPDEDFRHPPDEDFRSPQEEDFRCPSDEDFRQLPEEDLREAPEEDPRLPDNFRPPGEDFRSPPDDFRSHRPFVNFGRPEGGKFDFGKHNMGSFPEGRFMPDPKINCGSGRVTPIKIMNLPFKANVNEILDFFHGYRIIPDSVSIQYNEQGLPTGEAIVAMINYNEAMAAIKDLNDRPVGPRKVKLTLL
UniProt P51957, sequence (P51957 whole entry, looked up, one chain of several): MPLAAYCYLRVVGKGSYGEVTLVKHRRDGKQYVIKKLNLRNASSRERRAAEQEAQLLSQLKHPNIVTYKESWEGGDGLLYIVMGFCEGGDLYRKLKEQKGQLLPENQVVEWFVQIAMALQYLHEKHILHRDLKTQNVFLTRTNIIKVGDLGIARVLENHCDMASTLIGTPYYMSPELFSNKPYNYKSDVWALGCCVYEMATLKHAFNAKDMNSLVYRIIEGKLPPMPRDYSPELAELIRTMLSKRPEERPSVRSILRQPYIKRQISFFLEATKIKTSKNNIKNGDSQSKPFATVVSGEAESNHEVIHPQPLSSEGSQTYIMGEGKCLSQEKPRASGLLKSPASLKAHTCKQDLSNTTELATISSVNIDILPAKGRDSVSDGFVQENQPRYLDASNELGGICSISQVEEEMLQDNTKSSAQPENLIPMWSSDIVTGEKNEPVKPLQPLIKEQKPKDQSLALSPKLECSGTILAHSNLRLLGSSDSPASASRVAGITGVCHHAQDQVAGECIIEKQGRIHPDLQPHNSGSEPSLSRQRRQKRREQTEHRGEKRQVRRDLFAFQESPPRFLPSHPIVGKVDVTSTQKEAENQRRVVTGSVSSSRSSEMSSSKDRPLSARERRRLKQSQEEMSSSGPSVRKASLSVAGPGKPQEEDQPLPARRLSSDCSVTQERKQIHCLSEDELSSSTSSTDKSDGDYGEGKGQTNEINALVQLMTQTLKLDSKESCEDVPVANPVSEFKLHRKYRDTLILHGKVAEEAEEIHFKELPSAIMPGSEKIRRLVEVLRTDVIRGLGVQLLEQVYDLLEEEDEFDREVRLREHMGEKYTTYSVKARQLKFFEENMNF
UniProt Q9Y4I1, sequence (Q9Y4I1 whole entry, one chain of several): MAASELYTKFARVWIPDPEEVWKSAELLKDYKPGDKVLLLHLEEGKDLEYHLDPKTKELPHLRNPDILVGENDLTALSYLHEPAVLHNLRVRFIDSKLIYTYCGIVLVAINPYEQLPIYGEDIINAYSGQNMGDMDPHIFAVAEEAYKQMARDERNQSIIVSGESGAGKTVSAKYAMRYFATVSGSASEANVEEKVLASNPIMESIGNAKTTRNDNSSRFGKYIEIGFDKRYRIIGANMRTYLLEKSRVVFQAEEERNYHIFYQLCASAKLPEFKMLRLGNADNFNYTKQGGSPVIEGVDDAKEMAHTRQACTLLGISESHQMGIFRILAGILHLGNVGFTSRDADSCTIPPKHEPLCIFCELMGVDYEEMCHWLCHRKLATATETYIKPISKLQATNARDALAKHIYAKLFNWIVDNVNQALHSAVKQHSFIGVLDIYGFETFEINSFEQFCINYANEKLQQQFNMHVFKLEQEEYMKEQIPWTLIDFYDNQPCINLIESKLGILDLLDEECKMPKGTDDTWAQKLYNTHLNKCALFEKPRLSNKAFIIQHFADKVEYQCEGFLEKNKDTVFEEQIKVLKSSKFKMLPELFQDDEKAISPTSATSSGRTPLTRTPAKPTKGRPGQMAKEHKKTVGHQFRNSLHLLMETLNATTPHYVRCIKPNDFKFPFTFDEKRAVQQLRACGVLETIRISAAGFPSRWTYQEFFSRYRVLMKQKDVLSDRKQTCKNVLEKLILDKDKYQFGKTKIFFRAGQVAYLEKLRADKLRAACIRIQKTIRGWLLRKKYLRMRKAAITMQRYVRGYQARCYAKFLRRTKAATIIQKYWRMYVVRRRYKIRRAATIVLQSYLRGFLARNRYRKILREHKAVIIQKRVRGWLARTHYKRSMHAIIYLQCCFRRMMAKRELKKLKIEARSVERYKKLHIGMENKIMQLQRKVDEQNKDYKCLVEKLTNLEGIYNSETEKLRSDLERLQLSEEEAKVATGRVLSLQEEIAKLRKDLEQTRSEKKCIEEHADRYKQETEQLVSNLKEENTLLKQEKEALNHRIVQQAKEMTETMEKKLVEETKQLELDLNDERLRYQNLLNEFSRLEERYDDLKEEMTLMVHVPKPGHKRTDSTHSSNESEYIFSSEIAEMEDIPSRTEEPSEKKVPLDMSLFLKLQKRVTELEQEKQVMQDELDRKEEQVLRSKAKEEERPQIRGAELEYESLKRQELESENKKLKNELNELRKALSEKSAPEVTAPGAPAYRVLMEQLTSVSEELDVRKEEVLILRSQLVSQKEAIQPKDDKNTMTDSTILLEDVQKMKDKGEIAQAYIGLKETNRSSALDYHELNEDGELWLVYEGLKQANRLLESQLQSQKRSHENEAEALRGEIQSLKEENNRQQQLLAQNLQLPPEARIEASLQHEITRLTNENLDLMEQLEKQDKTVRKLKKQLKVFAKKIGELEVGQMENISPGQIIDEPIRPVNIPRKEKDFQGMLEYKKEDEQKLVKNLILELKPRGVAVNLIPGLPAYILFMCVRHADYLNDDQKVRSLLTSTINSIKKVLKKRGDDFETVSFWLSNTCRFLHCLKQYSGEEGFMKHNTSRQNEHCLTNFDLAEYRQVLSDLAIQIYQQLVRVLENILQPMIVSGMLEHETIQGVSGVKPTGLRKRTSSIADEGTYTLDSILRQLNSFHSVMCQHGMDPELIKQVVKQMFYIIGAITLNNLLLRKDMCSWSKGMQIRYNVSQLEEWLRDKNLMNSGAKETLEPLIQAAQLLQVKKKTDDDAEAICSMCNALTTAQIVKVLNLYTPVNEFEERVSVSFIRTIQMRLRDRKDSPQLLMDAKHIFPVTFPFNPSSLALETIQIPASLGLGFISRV
UniProt Q96FV9, sequence (Q96FV9 whole entry, one chain of several): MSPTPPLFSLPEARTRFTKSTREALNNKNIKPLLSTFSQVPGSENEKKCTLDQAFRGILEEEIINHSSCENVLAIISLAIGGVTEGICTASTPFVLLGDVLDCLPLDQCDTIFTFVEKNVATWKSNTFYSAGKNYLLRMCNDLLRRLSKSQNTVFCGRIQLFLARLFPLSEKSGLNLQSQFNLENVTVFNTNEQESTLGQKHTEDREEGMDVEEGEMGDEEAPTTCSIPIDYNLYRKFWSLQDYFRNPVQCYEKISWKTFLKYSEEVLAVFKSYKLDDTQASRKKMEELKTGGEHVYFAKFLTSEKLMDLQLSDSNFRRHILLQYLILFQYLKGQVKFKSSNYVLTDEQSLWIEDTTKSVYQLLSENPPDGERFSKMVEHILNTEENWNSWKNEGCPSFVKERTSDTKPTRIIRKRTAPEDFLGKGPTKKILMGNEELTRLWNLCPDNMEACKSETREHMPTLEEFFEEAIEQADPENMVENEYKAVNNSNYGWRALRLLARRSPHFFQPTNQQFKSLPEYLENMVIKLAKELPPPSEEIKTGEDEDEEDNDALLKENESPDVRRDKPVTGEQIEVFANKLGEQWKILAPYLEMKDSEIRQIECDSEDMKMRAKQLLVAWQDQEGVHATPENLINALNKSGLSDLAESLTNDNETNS
UniProt Q6UW02, sequence (Q6UW02 whole entry, one chain of several): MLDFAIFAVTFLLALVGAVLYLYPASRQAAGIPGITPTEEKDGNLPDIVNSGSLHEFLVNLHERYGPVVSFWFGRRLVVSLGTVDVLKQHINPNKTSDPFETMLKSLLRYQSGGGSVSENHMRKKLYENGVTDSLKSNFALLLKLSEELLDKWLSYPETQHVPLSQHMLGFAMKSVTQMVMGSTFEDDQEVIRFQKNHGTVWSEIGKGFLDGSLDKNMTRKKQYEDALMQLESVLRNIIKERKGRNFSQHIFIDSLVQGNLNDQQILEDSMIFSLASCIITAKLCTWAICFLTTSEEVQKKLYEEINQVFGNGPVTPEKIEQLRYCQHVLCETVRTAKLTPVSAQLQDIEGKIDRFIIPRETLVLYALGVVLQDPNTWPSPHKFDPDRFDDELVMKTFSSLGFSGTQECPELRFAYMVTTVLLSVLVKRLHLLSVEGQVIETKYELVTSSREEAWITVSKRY
UniProt Q9BTT0, sequence (Q9BTT0 whole entry, one chain of several): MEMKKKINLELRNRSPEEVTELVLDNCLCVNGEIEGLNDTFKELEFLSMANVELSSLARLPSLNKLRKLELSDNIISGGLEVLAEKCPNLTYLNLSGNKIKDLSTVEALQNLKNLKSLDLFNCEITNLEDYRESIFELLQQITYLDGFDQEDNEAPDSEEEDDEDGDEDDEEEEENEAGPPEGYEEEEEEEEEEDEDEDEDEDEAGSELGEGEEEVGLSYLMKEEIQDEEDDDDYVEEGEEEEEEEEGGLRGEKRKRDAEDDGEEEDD

Compound in one test: Nc1nc2c(ncn2[C@@H]2O[C@H](COP(=O)(O)OP(=O)(O)OP(=O)(O)O)[C@@H](O)[C@H]2O)c(=O)[nH]1 [guanosine triphosphate]
In words: NP40-soluble protein abundance relative to vehicle (solubility fold change) (ratio); higher = more soluble protein in presence of GTP. As to conditions: concentration: 2mM. The method in brief:
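Across three independent experiments, values are fold changes against the detergent-processed vehicle for each replicate, based on vsn-normalised intensities. The samples were Jurkat crude lysate treated with eight concentrations (0.1 to 10 mM) for 10 min at room temperature and then 3 min at 37 °C. Lysate was solubilised with 0.8% NP40 and benzonase, ultracentrifuged, and the supernatant analysed by TMT-labelled LC-MS/MS.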
In the case of G3V394|Q9Y4I1-3 (UniProt Q9Y4I1), the NP40-soluble protein abundance was 2.51 ± 0.3.

Consider E7EW84|Q8TAG9 (UniProt Q8TAG9), for which the NP40-soluble protein abundance amounted to 1.08 ± 0.082.

Take “B1AL05|H0Y6Y8|H0YBU8|Q8N983|Q8N983-2|Q8N983-3|Q8N983-4|Q8N983-6|Q8N983-7 (UniProt Q8N983)”: the NP40-soluble protein abundance was determined as 1.75 ± 0.66.

For the target F2Z2Y4|O00764|O00764-2 (UniProt O00764), the NP40-soluble protein abundance is 0.918 ± 0.095.

Take B3KS98|O15372 (UniProt O15372): the NP40-soluble protein abundance came to 1.08 ± 0.15.

“A0A0B4J1Z1|C9JAB2|Q16629|Q16629-2|Q16629-3|Q16629-4 (UniProt Q16629)”: the NP40-soluble protein abundance is 1.58 ± 0.16.

With E9PRF4|Q15047|Q15047-3 (UniProt Q15047), the NP40-soluble protein abundance was 0.909 ± 0.039.

In the case of “A0A087WWH3|Q9NZM4|Q9NZM4-2 (UniProt Q9NZM4)”, the NP40-soluble protein abundance amounted to 1.22 ± 0.1.

With B9ZVT1|Q8IXT5 (UniProt Q8IXT5), the NP40-soluble protein abundance was determined as 1.28 ± 0.25.

Regarding “A0A087WY71|Q96CW1|Q96CW1-2 (UniProt Q96CW1)”, the NP40-soluble protein abundance came out at 1.04 ± 0.16.

Take “A0A087WY82|Q9Y624|Q9Y624-2 (UniProt Q9Y624)”: the NP40-soluble protein abundance was found to be 0.938 ± 0.059.

For E9PPH5|Q9BTT0|Q9BTT0-3 (UniProt Q9BTT0), the NP40-soluble protein abundance is 0.94 ± 0.045.

For A0A087WWS1|Q96FV9 (UniProt Q96FV9), the NP40-soluble protein abundance was determined as 1.76 ± 0.41.

Turning to E9PHG5|Q6UW02|Q6UW02-2 (UniProt Q6UW02), the NP40-soluble protein abundance turned out to be 1.04 ± 0.061.

In the case of “H0YIE9|O94952|O94952-1|Q4G104 (UniProt O94952)”, the NP40-soluble protein abundance stood at 1.04 ± 0.12.

Consider G5E9Z2|Q96KA5|Q96KA5-2 (UniProt Q96KA5), for which the NP40-soluble protein abundance stood at 0.983 ± 0.034.

In the case of “A8MQB8|G3V0J0|Q06787|Q06787-2|Q06787-3|Q06787-4|Q06787-5|Q06787-6|Q06787-7|Q06787-8|Q06787-9 (UniProt Q06787)”, the NP40-soluble protein abundance came out at 1.24 ± 0.0061.

In the case of A0A0C4DGS0|P56556 (UniProt P56556), the NP40-soluble protein abundance amounted to 1.08 ± 0.12.

As to E7EX48|P51957|P51957-3 (UniProt P51957), the NP40-soluble protein abundance came to 1.01 ± 0.2.

For the target H0YEN5|P15880 (UniProt P15880), the NP40-soluble protein abundance turned out to be 0.936 ± 0.19.

On to “C9IY68|C9J384|Q9BQ75|Q9BQ75-2 (UniProt Q9BQ75)”, for which the NP40-soluble protein abundance stood at 1.1 ± 0.058.

For B4E1Q4|O14730|O14730-2 (UniProt O14730), the NP40-soluble protein abundance was 0.921 ± 0.073.

As to “E7EN86|P52747|P52747-2|P52747-3 (UniProt P52747)”, the NP40-soluble protein abundance was 0.94 ± 0.013.

For A6NFX8|Q9UKK9 (UniProt Q9UKK9), the NP40-soluble protein abundance worked out at 0.994 ± 0.079.

As for F5H136|P17987 (UniProt P17987), the NP40-soluble protein abundance turned out to be 1.11 ± 0.18.

Take “E9PKP7|E9PLT2|P17480|P17480-2 (UniProt P17480)”: the NP40-soluble protein abundance stood at 1.2 ± 0.079.

A0A087X256|Q2M389 (UniProt Q2M389): the NP40-soluble protein abundance was found to be 0.975 ± 0.028.

With E9PSH8|P07766 (UniProt P07766), the NP40-soluble protein abundance came to 0.958 ± 0.085.

As for D6RAN8|H7C5U8|Q9P0M9 (UniProt Q9P0M9), the NP40-soluble protein abundance amounted to 1.81 ± 0.82.

As to “G5E953|Q13615|Q13615-2|Q13615-3 (UniProt Q13615)”, the NP40-soluble protein abundance amounted to 0.953 ± 0.034.

For H3BMU3|O60268|O60268-3 (UniProt O60268), the NP40-soluble protein abundance stood at 0.95 ± 0.15.

Regarding “F8W0Q9|Q8NEY8-2|Q8NEY8-8|Q8NEY8-9|Q8NEY8-3|Q8NEY8 (UniProt Q8NEY8)”, the NP40-soluble protein abundance was 1.28 ± 0.096.

As to C9J8R4|C9JVE2|Q96GG9 (UniProt Q96GG9), the NP40-soluble protein abundance amounted to 0.889 ± 0.072.

On to A0A087WXI1|Q6NVY1 (UniProt Q6NVY1), for which the NP40-soluble protein abundance was 0.875 ± 0.083.

Staying with this test, now noted: concentration: 4mM.
Take G3V394|Q9Y4I1-3 (UniProt Q9Y4I1): the NP40-soluble protein abundance was 2.65 ± 0.31.

Take E7EW84|Q8TAG9 (UniProt Q8TAG9): the NP40-soluble protein abundance turned out to be 1.01 ± 0.12.

Turning to “B1AL05|H0Y6Y8|H0YBU8|Q8N983|Q8N983-2|Q8N983-3|Q8N983-4|Q8N983-6|Q8N983-7 (UniProt Q8N983)”, the NP40-soluble protein abundance was found to be 1.71 ± 0.69.

For F2Z2Y4|O00764|O00764-2 (UniProt O00764), the NP40-soluble protein abundance was determined as 0.905 ± 0.071.

Regarding B3KS98|O15372 (UniProt O15372), the NP40-soluble protein abundance was found to be 1.27 ± 0.25.

With “A0A0B4J1Z1|C9JAB2|Q16629|Q16629-2|Q16629-3|Q16629-4 (UniProt Q16629)”, the NP40-soluble protein abundance turned out to be 1.44 ± 0.33.

Regarding E9PRF4|Q15047|Q15047-3 (UniProt Q15047), the NP40-soluble protein abundance came out at 0.873 ± 0.04.

As to “A0A087WWH3|Q9NZM4|Q9NZM4-2 (UniProt Q9NZM4)”, the NP40-soluble protein abundance came out at 1.22 ± 0.15.

For B9ZVT1|Q8IXT5 (UniProt Q8IXT5), the NP40-soluble protein abundance amounted to 1.29 ± 0.29.

In the case of “A0A087WY71|Q96CW1|Q96CW1-2 (UniProt Q96CW1)”, the NP40-soluble protein abundance is 1.04 ± 0.14.

In the case of “A0A087WY82|Q9Y624|Q9Y624-2 (UniProt Q9Y624)”, the NP40-soluble protein abundance was 0.851 ± 0.066.

On to E9PPH5|Q9BTT0|Q9BTT0-3 (UniProt Q9BTT0), for which the NP40-soluble protein abundance was found to be 0.937 ± 0.056.

A0A087WWS1|Q96FV9 (UniProt Q96FV9): the NP40-soluble protein abundance was 2.08 ± 0.62.

Regarding E9PHG5|Q6UW02|Q6UW02-2 (UniProt Q6UW02), the NP40-soluble protein abundance came to 0.955 ± 0.16.

As to “H0YIE9|O94952|O94952-1|Q4G104 (UniProt O94952)”, the NP40-soluble protein abundance amounted to 1.12 ± 0.014.

On to G5E9Z2|Q96KA5|Q96KA5-2 (UniProt Q96KA5), for which the NP40-soluble protein abundance was 0.989 ± 0.016.

In the case of “A8MQB8|G3V0J0|Q06787|Q06787-2|Q06787-3|Q06787-4|Q06787-5|Q06787-6|Q06787-7|Q06787-8|Q06787-9 (UniProt Q06787)”, the NP40-soluble protein abundance was 1.41 ± 0.093.

Take A0A0C4DGS0|P56556 (UniProt P56556): the NP40-soluble protein abundance was 1.09 ± 0.17.

For the target E7EX48|P51957|P51957-3 (UniProt P51957), the NP40-soluble protein abundance was determined as 0.986 ± 0.21.

Take H0YEN5|P15880 (UniProt P15880): the NP40-soluble protein abundance amounted to 0.848 ± 0.21.

As for “C9IY68|C9J384|Q9BQ75|Q9BQ75-2 (UniProt Q9BQ75)”, the NP40-soluble protein abundance is 1.17 ± 0.069.

Consider B4E1Q4|O14730|O14730-2 (UniProt O14730), for which the NP40-soluble protein abundance worked out at 0.806 ± 0.037.

With “E7EN86|P52747|P52747-2|P52747-3 (UniProt P52747)”, the NP40-soluble protein abundance was 0.988 ± 0.076.

Take A6NFX8|Q9UKK9 (UniProt Q9UKK9): the NP40-soluble protein abundance came to 0.968 ± 0.046.

In the case of F5H136|P17987 (UniProt P17987), the NP40-soluble protein abundance is 1.09 ± 0.2.

Regarding “E9PKP7|E9PLT2|P17480|P17480-2 (UniProt P17480)”, the NP40-soluble protein abundance is 1.31 ± 0.074.

Take A0A087X256|Q2M389 (UniProt Q2M389): the NP40-soluble protein abundance was determined as 0.957 ± 0.028.

Regarding E9PSH8|P07766 (UniProt P07766), the NP40-soluble protein abundance is 0.962 ± 0.082.

On to D6RAN8|H7C5U8|Q9P0M9 (UniProt Q9P0M9), for which the NP40-soluble protein abundance amounted to 1.91 ± 0.83.

As to “G5E953|Q13615|Q13615-2|Q13615-3 (UniProt Q13615)”, the NP40-soluble protein abundance is 0.976 ± 0.045.

As for H3BMU3|O60268|O60268-3 (UniProt O60268), the NP40-soluble protein abundance was determined as 0.961 ± 0.14.

For the target “F8W0Q9|Q8NEY8-2|Q8NEY8-8|Q8NEY8-9|Q8NEY8-3|Q8NEY8 (UniProt Q8NEY8)”, the NP40-soluble protein abundance came to 1.41 ± 0.18.

With C9J8R4|C9JVE2|Q96GG9 (UniProt Q96GG9), the NP40-soluble protein abundance was 0.867 ± 0.048.

In the case of A0A087WXI1|Q6NVY1 (UniProt Q6NVY1), the NP40-soluble protein abundance worked out at 0.863 ± 0.087.

The values are drawn from the supplement of paper PMC6411743.
